Assay results as given in PubChem BioAssay.
Active and inactive are the calls of the source.

Tests used:
[1] = system: Plasmodium falciparum Sir2 (PF13_0152, Sir2A); experiment: pfSir2 binders on small-molecule microarrays, primary screen, biochemical, small-molecule microarray, 635 nm fluorescence (AID 1098); conditions: small-molecule microarray binding, fluorescence 635 nm; higher = more signal;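 further: score merges spot fluorescence intensity with its signal-to-noise ratio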
[2] = small-molecule microarray binders of probe aDKK1, primary screen, biochemical, biotinylated probe, 635/667 nm fluorescence (AID 1099); conditions: higher = more signal;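 further: score merges 667nm spot fluorescence with signal to noise across triplicate slides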
[3] = small-molecule microarray binders of probe aCHRDL2, primary screen, biochemical, biotinylated probe, 635/667 nm fluorescence (AID 1100); conditions: higher = more signal
[4] = splicing luciferase reporter signal modulators, primary screen, spliceosome inhibition project, cell-based, HEK293, splice +/- reporter (AID 1101); conditions: luminescence, 24 h, higher = more signal, called active from +8 up or from −8 down;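 further: HEK293 cells carrying a splicing-competent luciferase reporter gene; test concentration not given here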
[5] = biological target: Fibroblast growth factor 10 (Homo sapiens) (UniProt O15520); experiment: FGF10 binders on small-molecule microarrays, primary screen, biochemical, small-molecule microarray, 635 nm fluorescence (AID 1102); conditions: FGF10 binding, fluorescence 635 nm, higher = more signal
Sequence of Fibroblast growth factor 10 (Homo sapiens) (O15520 whole entry, looked up): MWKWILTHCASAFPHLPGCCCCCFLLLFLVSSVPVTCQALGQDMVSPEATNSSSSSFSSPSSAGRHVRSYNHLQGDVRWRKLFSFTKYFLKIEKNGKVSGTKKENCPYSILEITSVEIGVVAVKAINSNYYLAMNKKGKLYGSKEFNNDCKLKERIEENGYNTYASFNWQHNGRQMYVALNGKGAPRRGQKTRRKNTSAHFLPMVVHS

[6] = system: glycogen synthase kinase-3 (GSK3A per assay name; protocol says GSK3B); experiment: GSK3 binders on small-molecule microarrays, primary screen, biochemical, small-molecule microarray, 635 nm fluorescence, GSK3A (AID 1103); conditions: small-molecule microarray binding, fluorescence 635 nm; higher = more signal; further: the record names both GSK3A and GSK3B
[7] = biological target: Epidermal growth factor receptor (Homo sapiens) (UniProt P00533); experiment: EGFR binders on small-molecule microarrays, primary screen, biochemical, small-molecule microarray, 635 nm fluorescence (AID 1104); conditions: EGFR binding, higher = more signal;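 further: score merges 667 nm emission intensity with spot signal to noise over triplicate slides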
Sequence of Epidermal growth factor receptor (Homo sapiens) (P00533 whole entry, looked up): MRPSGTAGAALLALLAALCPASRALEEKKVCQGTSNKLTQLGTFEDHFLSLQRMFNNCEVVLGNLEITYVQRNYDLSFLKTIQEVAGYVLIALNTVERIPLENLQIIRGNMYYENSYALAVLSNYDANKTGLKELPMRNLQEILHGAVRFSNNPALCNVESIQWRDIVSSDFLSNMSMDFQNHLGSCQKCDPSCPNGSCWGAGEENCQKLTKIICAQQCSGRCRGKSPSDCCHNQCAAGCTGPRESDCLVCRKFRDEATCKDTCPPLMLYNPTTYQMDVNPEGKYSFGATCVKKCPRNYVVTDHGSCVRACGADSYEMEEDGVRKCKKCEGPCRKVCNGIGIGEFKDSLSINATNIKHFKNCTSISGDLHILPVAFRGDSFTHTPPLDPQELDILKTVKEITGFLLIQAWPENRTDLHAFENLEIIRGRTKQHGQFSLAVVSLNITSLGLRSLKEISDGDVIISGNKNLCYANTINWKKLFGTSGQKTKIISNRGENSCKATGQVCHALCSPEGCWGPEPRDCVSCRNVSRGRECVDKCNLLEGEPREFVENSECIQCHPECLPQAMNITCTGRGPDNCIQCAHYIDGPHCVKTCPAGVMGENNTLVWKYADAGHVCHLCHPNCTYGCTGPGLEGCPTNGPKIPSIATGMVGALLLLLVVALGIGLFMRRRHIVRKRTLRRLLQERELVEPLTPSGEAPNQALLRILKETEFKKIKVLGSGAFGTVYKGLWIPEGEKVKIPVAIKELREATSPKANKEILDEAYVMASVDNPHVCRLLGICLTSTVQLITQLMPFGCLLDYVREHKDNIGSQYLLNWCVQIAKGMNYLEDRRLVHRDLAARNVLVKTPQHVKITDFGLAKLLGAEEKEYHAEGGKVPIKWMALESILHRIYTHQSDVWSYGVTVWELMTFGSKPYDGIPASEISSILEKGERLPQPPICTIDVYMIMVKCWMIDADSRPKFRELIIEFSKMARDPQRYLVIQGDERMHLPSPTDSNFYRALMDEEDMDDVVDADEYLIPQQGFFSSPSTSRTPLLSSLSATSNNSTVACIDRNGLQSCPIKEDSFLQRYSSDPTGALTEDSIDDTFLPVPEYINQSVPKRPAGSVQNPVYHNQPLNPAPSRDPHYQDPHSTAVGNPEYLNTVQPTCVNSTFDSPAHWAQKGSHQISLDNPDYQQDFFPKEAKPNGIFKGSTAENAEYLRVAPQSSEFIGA

[8] = biological target: Follistatin-related protein 3 (Homo sapiens) (UniProt O95633); experiment: FSTL3 binders on small-molecule microarrays, primary screen, biochemical, small-molecule microarray, 635 nm fluorescence (AID 1105); conditions: FSTL3 binding, higher = more signal;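 further: score merges emission near 667 nm and signal to noise per printed spot across three slides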
Sequence of Follistatin-related protein 3 (Homo sapiens) (O95633 whole entry, looked up): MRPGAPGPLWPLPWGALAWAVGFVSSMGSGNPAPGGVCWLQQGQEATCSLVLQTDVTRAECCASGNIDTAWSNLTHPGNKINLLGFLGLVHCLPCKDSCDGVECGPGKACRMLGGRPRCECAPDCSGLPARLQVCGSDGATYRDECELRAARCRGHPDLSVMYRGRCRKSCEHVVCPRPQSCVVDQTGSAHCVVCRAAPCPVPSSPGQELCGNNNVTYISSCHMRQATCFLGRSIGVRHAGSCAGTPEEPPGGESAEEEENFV

[9] = biological target: Dickkopf-related protein 1 (Homo sapiens) (UniProt O94907); experiment: DKK1 binders on small-molecule microarrays, primary screen, biochemical, small-molecule microarray, 635 nm fluorescence scan (AID 1106); conditions: DKK1 binding, higher = more signal;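 further: score merges emission near 667 nm with signal to noise over three replicate slides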
Sequence of Dickkopf-related protein 1 (Homo sapiens) (O94907 whole entry, looked up): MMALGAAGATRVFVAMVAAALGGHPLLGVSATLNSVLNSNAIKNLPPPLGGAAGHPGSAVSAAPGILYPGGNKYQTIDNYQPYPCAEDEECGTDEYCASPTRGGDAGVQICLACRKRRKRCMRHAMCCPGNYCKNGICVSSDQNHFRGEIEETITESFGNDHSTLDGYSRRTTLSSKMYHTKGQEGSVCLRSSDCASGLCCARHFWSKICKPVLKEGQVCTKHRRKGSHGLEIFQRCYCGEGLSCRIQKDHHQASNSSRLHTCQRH

[10] = system: Inhibin beta A chain (activin A); experiment: INHBA (activin A) binders on microarrays, primary screen, biochemical, small-molecule microarray, 635 nm fluorescence scan (AID 1107); conditions: small-molecule microarray binding, higher = more signal;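 further: mouse activin A protein probed at 4.33 µg/mL on printed slides; score merges bound-protein fluorescence near 667 nm with spot signal-to-noise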
[11] = system: Human papillomavirus type 1a protein E7 (residues 44-93); experiment: HPV1a E7 fragment binders on microarrays, primary screen, biochemical, small-molecule microarray, residues 44-93, 635 nm fluorescence (AID 1108); conditions: small-molecule microarray binding, fluorescence 635 nm; higher = more signal;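 further: E7 fragment applied at 1 µg/mL in TBST for 1 h at 4 C; score combines spot fluorescence with its signal to noise ratio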
[12] = modulators of HCV replicon luciferase signal, primary screen, HCV replication inhibitor project, Huh7 cells, luciferase reporter (AID 1109); conditions: 48 h, higher = more signal;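 further: huh7 hepatoma cells harbouring a luciferase neomycin HCV replicon reporter; luciferase luminescence as measure of HCV replicon replication; test concentration not given here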
[13] = biological target: Left-right determination factor 2 (Homo sapiens) (UniProt O00292); experiment: LEFTY2 binders on small-molecule microarrays, primary screen, biochemical, small-molecule microarray, 635 nm fluorescence scan (AID 1110); conditions: LEFTY2 binding, higher = more signal
Sequence of Left-right determination factor 2 (Homo sapiens) (O00292 whole entry, looked up): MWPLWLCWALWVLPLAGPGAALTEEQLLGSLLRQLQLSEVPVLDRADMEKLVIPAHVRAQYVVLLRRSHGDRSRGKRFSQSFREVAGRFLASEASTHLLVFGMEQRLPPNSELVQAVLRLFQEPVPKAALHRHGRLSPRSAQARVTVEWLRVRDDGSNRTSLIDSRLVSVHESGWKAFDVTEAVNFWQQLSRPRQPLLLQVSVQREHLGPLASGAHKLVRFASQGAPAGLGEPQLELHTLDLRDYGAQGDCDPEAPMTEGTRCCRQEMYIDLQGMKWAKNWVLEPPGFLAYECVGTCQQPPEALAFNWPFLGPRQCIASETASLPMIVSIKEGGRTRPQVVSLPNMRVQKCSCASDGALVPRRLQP

[14] = biological target: Calmodulin-1 (Homo sapiens) (UniProt P0DP23); experiment: CALM1 binders on microarrays, EGTA buffer, profiling panel, biochemical, small-molecule microarray, Cy5-labelled CALM1 (AID 1111); conditions: Cy5-CALM1 binding fluorescence, higher = more signal;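 further: labelled calmodulin applied in Tris saline Tween buffer holding calcium plus EGTA and DTT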
[15] = biological target: Calmodulin-1 (Homo sapiens) (UniProt P0DP23); experiment: calcium-bound CALM1 binders on microarrays, profiling panel, artefact control for SMM control-protein annotation, biochemical, small-molecule microarray, Cy5-labelled CALM1, plus calcium (AID 1112); conditions: Cy5-CALM1 binding fluorescence, higher = more signal;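 further: score merges spot fluorescence with signal to noise from triplicate slides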
[16] = small-molecule microarray binders of probe aWnt5a, primary screen, biochemical, biotinylated probe, 635/667 nm fluorescence (AID 1113); conditions: higher = more signal;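 further: score merges 667 nm fluorescence intensity with signal-to-noise per printed feature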
[17] = small-molecule microarray binders of probe aShh, primary screen, biochemical, biotinylated probe, 635/667 nm fluorescence (AID 1114); conditions: higher = more signal;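 further: probe is biotin-labelled aShh protein from a stem cell growth factor screen; measures binding of labelled protein to compounds printed on the slide; score merges feature fluorescence at 667 nm with signal-to-noise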
[18] = small-molecule microarray binders of probe aNog, primary screen, biochemical, biotinylated probe, 635/667 nm fluorescence (AID 1115); conditions: higher = more signal;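 further: probe is biotinylated aNog protein used at 0.15 µg/mL for 1 h at 4 C; z-score combines 667 nm fluorescence of each spot with its signal to noise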
[19] = biological target: Torsin-1A-interacting protein 1 (Homo sapiens) (UniProt Q5JTV8); experiment: LAP1 binders from COS7 cell lysate, primary screen, small-molecule microarray, 635/667 nm fluorescence (AID 1116); conditions: COS7-hLAP1 lysate binding, 635 nm fluorescence, higher = more signal
Sequence of Torsin-1A-interacting protein 1 (Homo sapiens) (Q5JTV8 whole entry, looked up): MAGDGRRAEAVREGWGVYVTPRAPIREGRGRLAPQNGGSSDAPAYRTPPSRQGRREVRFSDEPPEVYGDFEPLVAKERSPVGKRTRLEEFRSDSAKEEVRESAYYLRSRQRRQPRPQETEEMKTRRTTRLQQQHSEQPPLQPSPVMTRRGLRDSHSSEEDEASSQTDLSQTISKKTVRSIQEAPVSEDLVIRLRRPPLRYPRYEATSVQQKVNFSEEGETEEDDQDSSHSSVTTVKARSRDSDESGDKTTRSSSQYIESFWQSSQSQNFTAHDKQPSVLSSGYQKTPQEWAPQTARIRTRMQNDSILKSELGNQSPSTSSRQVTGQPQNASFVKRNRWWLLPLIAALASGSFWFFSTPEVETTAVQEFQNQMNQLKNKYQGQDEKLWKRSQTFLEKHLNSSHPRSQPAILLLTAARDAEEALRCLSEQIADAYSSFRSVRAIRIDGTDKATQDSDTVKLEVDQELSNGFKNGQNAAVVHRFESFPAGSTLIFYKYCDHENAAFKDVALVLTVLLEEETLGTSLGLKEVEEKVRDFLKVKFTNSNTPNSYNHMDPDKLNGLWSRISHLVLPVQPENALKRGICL

[20] = biological target: Alpha-bungarotoxin (Bungarus multicinctus) (UniProt P60615); experiment: alpha-bungarotoxin binders on microarray, profiling panel, artefact control for SMM control protein annotation, biochemical, small-molecule microarray, Alexa647 label, 635/667 nm fluorescence (AID 1117); conditions: alpha-BTX-A647 binding fluorescence, higher = more signal
Sequence of Alpha-bungarotoxin (Bungarus multicinctus) (P60615 whole entry, looked up): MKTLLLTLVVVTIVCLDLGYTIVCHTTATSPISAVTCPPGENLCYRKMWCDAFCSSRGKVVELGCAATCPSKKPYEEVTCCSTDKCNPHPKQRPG

SMILES	composite z-score [1]	composite z-score [2]	composite z-score [3]	z-score [4]	composite z-score [5]	composite z-score [6]	composite z-score [7]	composite z-score [8]	composite z-score [9]	composite z-score [10]	composite z-score [11]	z-score [12]	composite z-score [13]	composite z-score [14]	composite z-score [15]	composite z-score [16]	composite z-score [17]	composite z-score [18]	composite z-score [19]	composite z-score [20]
O=C1c2ccccc2[C@](Cc2ccccc2I)(C(=O)NC2CC2)[C@H](c2ccc(CO)cc2)N1Cc1ccccc1Cl	0.453	0.831	0.995	0.119 (inactive)	0.652	1.28	-0.0191	0.345	0.0978	1.02	1.06	-1.4	-0.112	0.638	0.61	-0.0701	0.755	0.139	0.747	0.09
CCCCC=C[C@@H](NC(=O)CCc1ccccc1)c1ccccc1	0.956	0.401	-0.0262	11.9 (active)	0.919	0.869	0.51	0.188	0.248	0.724	1.38	-2.6	0.151	0.504	0.57	0.145	1.11	1.11	1.49	1.19
C[C@]12C(=O)N(CCCCCO)[C@@H]3C(=O)N(c4ccc(Cl)cc4)CC=CC31O[C@@H]1/C=C\CCCOC(=O)C12 (stereo not given in full)	0.677	-0.131	0.557	-0.0628 (inactive)	-1.21	-1.82	-1.22	-0.934	-1.19	-0.0839	-1.86	-0.381	-1.95	-0.811	1.22	-0.23	-0.138	-0.125	-0.579	-0.797
O=C1c2ccccc2C(=O)C2CC([C@H]3Oc4ccccc4S(=O)(=O)N4CCC[C@@H]34)=CCC12 (stereo not given in full)	-0.41	-0.158	-0.119	-0.279 (inactive)	0.0804	0.301	0.153	-0.26	0.187	0.771	-0.811	-1.34	0.0197	-0.488	0.184	-0.124	-0.0362	-0.273	0.123	0.0404
CCCCCCCCCCC(O)C1C=CC2C(=O)NC(=O)C2N1Nc1ccccn1 (stereo not given)	1.07	0.482	0.883	0.447 (inactive)	-0.649	-0.811	-0.689	-0.448	-0.765	0.997	1.08	-2.64	-0.765	1.4	0.945	-0.0566	0.337	1.7	-0.0182	0.217
COCCOC(=O)N1C(=O)[C@@]2(c3cc(C#Cc4ccc(OC)cc4)ccc31)[C@H](C(=O)N1CCc3cc(OC)c(OC)cc3C1)[C@H]1C(=O)O[C@H](c3ccccc3)[C@H](c3ccccc3)N1[C@@H]2c1ccc(O)cc1	0.404	-0.0986	-0.107	-0.318 (inactive)	1.06	1.21	0.465	0.649	0.644	0.837	1.13	-0.246	0.582	0.111	-0.575	0.0088	0.191	-0.407	0.575	1.78
CC(=O)NCCCC[C@@H]1NC(=O)[C@@H]2C[C@H](C(=O)NCCCC[N+](C)(C)C)[C@H](c3cccc(OCCO)c3)N2C1=O	1.08	-0.11	0.275	0.677 (inactive)	0.766	-0.57	-0.734	1.02	0.232	-0.146	0.193	-0.703	0.0711	0.601	0.0189	-0.122	-0.0643	-0.314	0.714	-0.08
C=CCC(OC(C)=O)[C@@H]1[C@@H](N(Cc2ccc(-c3ccccc3)cc2)C(=O)c2cccc3ccccc23)c2cc(OCCCO)ccc2N1C(=O)c1ccc2ccccc2n1 (stereo not given in full)	-0.0429	0.0158	0.308	-0.379 (inactive)	-0.142	0.124	0.0271	-0.0464	-0.196	1.24	0.0254	-0.281	-0.319	0.367	1.01	-0.224	-0.2	-0.158	0.0708	0.382
CC(C)CN1C(=O)[C@@]2(Cc3ccccc31)c1ccccc1C(=O)N(Cc1ccccc1)[C@H]2c1ccc(CO)cc1	-0.743	0.236	0.514	-0.489 (inactive)	-0.701	-0.776	-0.636	0.554	-0.952	-0.298	-0.587	0.15	-0.757	-0.361	-0.195	-0.096	-0.206	-0.175	-0.845	-0.0612
CC1(C)[C@@H]2CC(C(O)C3C=CC4C(=O)N(c5ccccc5)C(=O)C4N3Nc3ccccc3F)=C[C@@H]1C2 (stereo not given in full)	1.4	0.26	0.471	-1.75 (inactive)	1.34	1.31	0.4	1.31	0.122	0.603	1.4	-3.15	0.501	1.18	-0.229	0.164	0.0639	-0.256	1.34	1.12
O=C(C=C(CC(O)c1cccc(Cl)c1)OCCF)OCCF (stereo not given)	1.87	0.558	0.913	-0.985 (inactive)	-0.357	-0.571	-0.737	-0.863	-0.735	1.31	-2.46	-0.641	-0.492	-0.277	0.896	-0.0678	0.0278	0.0014	0.516	0.392
